Source: the supplement of paper PMC11732987, “Enantioselective OTUD7B fragment discovery through chemoproteomics screening and high-throughput optimisation” (Communications Chemistry, 2025)

Experiments:
Test in all cases: log2 ratio of Biotin-Ahx-Ub-VS probe labelling (fragment/DMSO); higher = less target engagement (more negative = stronger competition), active = hit call of the paper (q ≤ 0.05, log2 ratio ≤ -1)
Conditions in all cases: compound concentration: 200 uM; treatment time: 3 h
USP19 = biological target: T1, USP19 (UniProt O94966)
T1 sequence (whole entry): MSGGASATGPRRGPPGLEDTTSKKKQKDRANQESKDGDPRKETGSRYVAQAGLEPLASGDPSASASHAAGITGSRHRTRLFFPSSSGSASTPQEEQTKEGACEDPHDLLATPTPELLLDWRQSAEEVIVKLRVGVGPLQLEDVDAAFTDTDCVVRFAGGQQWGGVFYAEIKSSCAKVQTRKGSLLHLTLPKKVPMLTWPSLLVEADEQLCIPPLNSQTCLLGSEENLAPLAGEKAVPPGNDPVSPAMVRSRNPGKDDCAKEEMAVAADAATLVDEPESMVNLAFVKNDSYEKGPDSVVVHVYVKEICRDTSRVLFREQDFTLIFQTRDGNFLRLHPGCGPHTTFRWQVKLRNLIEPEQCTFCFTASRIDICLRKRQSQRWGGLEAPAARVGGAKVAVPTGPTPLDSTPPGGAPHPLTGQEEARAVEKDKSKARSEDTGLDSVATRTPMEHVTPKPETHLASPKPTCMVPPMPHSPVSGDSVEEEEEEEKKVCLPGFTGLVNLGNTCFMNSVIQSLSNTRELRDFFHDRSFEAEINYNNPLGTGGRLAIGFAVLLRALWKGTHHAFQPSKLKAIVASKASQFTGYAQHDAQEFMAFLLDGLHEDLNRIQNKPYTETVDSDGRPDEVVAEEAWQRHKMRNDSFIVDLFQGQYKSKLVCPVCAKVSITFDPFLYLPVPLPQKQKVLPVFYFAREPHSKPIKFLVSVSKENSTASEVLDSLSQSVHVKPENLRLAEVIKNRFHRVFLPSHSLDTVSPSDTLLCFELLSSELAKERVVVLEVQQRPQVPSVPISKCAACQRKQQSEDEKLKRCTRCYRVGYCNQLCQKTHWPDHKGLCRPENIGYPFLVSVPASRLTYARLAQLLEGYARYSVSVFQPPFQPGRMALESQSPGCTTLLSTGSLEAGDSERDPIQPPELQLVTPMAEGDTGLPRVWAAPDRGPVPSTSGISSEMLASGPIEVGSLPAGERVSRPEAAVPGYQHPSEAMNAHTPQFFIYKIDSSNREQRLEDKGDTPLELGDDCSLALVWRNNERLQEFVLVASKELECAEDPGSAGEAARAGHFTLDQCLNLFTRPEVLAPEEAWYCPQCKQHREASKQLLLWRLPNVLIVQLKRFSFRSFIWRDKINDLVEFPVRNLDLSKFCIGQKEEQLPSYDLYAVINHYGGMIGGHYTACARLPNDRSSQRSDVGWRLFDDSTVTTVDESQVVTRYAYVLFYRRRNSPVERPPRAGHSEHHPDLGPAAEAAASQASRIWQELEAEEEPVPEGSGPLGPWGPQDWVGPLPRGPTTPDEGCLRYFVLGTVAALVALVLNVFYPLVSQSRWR
Method in brief: (§1)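 Labelling with Biotin-Ahx-Ub-VS (0.5 µM final, 1 h) followed a 3 h triplicate treatment of HEK293T lysate (495 µg per sample, Tris/CHAPS/IGEPAL buffer with protease inhibitors) with fragment at 200 µM or vehicle. Labelled DUBs were NeutrAvidin-enriched, digested with LysC and trypsin, and run by diaPASEF LC-MS/MS. The values, average log2 fragment/vehicle ratios by unpaired t-test, come from global-median-normalised Spectronaut label-free quantities. Proteins with ≥2 unique peptides were used.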

USP24 = USP24 (UniProt Q9UPU5)
Method in brief: as §1

USP25 = biological target: T2, USP25 (UniProt Q9UHP3)
T2 sequence (whole entry): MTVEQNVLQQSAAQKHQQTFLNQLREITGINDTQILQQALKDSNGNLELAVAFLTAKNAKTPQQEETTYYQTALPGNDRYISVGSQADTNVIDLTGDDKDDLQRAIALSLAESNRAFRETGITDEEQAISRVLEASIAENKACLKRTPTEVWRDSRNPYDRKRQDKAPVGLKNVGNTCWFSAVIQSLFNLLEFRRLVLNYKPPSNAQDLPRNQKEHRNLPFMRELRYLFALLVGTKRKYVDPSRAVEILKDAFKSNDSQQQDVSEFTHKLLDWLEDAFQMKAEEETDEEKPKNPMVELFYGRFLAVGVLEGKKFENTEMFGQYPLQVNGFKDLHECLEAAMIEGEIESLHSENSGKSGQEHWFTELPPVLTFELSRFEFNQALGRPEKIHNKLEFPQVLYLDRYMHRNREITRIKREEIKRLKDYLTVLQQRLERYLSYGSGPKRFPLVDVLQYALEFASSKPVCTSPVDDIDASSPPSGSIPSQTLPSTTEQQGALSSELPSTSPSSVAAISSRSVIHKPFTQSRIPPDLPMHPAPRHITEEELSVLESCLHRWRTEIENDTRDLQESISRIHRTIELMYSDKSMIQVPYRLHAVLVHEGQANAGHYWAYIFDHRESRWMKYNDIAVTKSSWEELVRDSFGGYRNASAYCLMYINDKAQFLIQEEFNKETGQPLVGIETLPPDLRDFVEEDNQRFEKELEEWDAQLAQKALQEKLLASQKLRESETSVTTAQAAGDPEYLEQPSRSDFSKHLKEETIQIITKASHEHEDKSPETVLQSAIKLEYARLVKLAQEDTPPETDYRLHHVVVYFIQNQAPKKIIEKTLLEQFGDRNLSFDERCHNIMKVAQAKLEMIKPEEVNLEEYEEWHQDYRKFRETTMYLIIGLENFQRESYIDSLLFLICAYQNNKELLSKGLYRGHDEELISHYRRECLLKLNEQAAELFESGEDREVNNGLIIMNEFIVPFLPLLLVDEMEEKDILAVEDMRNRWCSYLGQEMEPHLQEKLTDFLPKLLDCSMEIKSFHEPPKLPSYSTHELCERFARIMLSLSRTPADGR
Method in brief: as §1

USP28 = biological target: T3, USP28 (UniProt Q96RU2)
T3 sequence (whole entry): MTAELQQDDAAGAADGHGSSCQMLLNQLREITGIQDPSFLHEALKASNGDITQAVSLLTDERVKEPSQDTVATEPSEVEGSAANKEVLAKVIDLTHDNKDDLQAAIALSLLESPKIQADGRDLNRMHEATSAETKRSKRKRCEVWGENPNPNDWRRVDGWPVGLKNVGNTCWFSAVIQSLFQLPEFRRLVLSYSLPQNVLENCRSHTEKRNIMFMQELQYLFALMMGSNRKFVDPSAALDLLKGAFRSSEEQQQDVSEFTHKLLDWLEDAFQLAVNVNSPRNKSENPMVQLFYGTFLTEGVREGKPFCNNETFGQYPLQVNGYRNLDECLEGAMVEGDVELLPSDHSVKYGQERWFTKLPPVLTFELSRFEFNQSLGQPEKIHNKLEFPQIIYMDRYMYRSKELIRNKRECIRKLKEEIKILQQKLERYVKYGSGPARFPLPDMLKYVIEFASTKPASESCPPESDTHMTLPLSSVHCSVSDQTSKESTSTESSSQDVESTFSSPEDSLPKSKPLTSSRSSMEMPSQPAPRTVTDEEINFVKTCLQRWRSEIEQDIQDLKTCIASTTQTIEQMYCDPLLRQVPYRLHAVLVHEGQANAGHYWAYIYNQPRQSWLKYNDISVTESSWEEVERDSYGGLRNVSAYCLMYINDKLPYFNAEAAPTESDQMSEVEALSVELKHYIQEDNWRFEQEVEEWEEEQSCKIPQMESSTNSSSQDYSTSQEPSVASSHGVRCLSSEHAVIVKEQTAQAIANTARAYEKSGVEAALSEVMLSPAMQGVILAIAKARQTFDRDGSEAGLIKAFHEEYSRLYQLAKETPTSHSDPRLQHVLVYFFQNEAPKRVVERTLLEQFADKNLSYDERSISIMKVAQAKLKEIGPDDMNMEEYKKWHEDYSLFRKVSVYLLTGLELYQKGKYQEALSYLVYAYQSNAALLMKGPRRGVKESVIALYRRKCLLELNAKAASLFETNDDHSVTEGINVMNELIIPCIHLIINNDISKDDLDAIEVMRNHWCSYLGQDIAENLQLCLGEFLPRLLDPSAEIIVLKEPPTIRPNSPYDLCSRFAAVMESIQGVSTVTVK
Method in brief: as §1

Measured: log2 ratio of Biotin-Ahx-Ub-VS probe labelling

USP24, sequence (Q9UPU5 whole entry): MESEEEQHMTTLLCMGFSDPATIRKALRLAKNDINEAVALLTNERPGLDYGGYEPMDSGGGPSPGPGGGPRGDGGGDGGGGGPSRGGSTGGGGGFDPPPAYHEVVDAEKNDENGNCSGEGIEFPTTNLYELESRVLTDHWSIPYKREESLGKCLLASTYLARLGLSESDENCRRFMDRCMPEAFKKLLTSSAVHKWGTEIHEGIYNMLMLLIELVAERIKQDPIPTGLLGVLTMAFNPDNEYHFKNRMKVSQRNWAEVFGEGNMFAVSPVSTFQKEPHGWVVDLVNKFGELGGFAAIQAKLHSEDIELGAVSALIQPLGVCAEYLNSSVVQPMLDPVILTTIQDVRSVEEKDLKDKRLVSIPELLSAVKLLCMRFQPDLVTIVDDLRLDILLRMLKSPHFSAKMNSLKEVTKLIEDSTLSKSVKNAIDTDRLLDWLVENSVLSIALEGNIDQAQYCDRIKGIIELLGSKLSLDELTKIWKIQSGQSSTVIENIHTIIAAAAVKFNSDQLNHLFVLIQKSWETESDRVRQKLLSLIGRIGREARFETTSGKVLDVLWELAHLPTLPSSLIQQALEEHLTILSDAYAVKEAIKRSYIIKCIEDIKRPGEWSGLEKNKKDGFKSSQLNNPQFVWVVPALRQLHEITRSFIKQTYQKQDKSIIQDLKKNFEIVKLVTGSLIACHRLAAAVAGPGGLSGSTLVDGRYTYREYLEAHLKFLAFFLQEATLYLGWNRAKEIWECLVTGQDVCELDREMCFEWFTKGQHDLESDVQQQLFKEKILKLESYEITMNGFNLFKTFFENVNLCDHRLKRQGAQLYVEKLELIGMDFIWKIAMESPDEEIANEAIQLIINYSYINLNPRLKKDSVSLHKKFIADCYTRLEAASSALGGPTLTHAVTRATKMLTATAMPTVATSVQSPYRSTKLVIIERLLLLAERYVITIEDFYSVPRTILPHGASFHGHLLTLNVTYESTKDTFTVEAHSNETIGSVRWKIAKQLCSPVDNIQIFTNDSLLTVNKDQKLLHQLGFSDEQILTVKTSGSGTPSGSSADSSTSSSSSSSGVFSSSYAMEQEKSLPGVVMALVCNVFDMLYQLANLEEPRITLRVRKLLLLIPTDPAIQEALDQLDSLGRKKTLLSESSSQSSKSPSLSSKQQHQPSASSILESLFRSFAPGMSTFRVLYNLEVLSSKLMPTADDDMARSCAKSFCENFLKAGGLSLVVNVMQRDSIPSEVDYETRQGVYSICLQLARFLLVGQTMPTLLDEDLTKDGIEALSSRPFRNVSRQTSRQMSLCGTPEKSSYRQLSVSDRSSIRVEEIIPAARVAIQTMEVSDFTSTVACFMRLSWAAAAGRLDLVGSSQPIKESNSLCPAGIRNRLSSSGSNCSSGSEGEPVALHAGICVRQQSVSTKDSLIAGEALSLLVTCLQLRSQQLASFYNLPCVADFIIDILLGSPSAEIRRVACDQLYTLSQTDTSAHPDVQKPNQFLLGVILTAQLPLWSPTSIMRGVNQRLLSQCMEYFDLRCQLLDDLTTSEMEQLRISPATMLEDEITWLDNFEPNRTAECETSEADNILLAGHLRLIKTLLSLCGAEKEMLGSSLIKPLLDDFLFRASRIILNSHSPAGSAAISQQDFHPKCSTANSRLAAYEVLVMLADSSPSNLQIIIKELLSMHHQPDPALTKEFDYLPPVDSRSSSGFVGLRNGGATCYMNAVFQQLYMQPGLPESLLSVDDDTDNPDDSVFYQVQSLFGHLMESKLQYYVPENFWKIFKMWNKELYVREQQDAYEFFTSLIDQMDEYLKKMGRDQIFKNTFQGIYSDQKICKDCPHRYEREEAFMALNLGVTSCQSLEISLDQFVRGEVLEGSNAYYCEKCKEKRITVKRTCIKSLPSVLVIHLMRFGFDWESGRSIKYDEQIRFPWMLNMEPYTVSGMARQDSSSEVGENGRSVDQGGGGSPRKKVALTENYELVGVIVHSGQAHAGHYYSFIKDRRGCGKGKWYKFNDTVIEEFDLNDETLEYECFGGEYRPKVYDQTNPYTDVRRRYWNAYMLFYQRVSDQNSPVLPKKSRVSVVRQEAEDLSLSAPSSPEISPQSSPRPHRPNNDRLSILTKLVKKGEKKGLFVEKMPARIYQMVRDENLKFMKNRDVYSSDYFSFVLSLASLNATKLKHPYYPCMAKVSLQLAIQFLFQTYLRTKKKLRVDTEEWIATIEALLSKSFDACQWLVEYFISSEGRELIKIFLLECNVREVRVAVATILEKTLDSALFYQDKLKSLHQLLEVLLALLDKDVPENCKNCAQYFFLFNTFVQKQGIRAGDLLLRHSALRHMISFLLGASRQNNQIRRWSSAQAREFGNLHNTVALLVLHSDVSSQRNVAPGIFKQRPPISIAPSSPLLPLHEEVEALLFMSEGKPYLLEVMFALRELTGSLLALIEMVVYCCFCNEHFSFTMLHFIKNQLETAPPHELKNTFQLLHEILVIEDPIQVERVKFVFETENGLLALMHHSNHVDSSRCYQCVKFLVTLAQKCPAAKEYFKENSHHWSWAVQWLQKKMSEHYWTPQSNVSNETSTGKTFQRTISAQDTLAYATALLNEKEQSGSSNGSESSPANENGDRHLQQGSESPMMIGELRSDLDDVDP

CCC(NC(=O)CCl)c1ccc(Cl)cc1 (centres undefined)
inactive: USP19 -0.0763 | USP24 -0.327 | USP25 -0.24 | USP28 -0.504
